“And” between values parts separate entries of the source, which are not always exact repeats. Equal entries are not always repeated. The whole screen tested about 5,500 compounds, of which about 2,000 (36%) were called active. Another 18% or so got no clear call; they are omitted. No stated cut-off is given here; in the data, active means normalized growth mostly below about 0.91 (no sharp cut-off); inconclusive means no clear call, values can overlap the other calls; inactive means mostly above about 0.92. Some of the results follow.
Assay: chemical genetic growth profiling, strain panel (AID 1159580);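 further: tested at 20 µM; growth read once vehicle control cultures reached saturation at 30 °C; 1 = growth at the plate median or of vehicle wells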
Settings: S. cerevisiae deletion strains, growth OD

Measured: normalized growth

c1ccc(CN(CC2=NCCN2)c2ccccc2)cc1
inactive: locus YAL013W, strain DEP1, stronger effect = lower value 1.01 | locus YAL021C, strain ccr4, stronger effect = lower value 0.973 | locus YAL026C, strain drs2, stronger effect = lower value 0.999 | locus YAL030W, strain snc1, stronger effect = lower value 1.01 | locus YBL061C, strain skt5, stronger effect = lower value 1.03 | locus YBR009C, strain hhf1, stronger effect = lower value 0.998 | locus YBR021W, strain FUR4, stronger effect = lower value 1.02 | locus YBR023C, strain chs3, stronger effect = lower value 1.02 | locus YBR171W, strain sec66, stronger effect = lower value 1.02 | locus YBR229C, strain ROT2, stronger effect = lower value 1 | locus YBR231C, strain swc5, stronger effect = lower value 0.999 | locus YBR279W, strain paf1, stronger effect = lower value 1.02 | locus YCL011C, strain gbp2, stronger effect = lower value 0.989 | locus YCL016C, strain dcc1, stronger effect = lower value 0.976 | locus YCL029C, strain bik1, stronger effect = lower value 1.01 | locus YCL069W, strain vba3, stronger effect = lower value 1.02 | locus YCR088W, strain abp1, stronger effect = lower value 1.01 | locus YDL005C, strain med2, stronger effect = lower value 1.01 | locus YDL035C, strain GPR1, stronger effect = lower value 1.02 | locus YDL040C, strain nat1, stronger effect = lower value 1.02 | locus YDL074C, strain BRE1, stronger effect = lower value 1.01 | locus YDL101C, strain DUN1, stronger effect = lower value 1.01 | locus YDL134C, strain PPH21, stronger effect = lower value 1.01 | locus YDL185W, strain tfp1, stronger effect = lower value 1 | locus YDL192W, strain arf1, stronger effect = lower value 1 | locus YDR001C, strain nth1, stronger effect = lower value 1.01 | locus YDR069C, strain doa4, stronger effect = lower value 1.02 | locus YDR101C, strain arx1, stronger effect = lower value 0.994 | locus YDR137W, strain rgp1, stronger effect = lower value 0.967 | locus YDR159W, strain sac3, stronger effect = lower value 1 | locus YDR162C, strain NBP2, stronger effect = lower value 1.03 | locus YDR195W, strain ref2 1.02 | locus YDR297W, strain sur2, stronger effect = lower value 1.01 | locus YDR318W, strain mcm21, stronger effect = lower value 0.992 | locus YDR334W, strain swr1, stronger effect = lower value 1.02 | locus YDR335W, strain msn5, stronger effect = lower value 1 | locus YDR388W, stronger effect = lower value 1.01 | locus YDR392W, strain spt3, stronger effect = lower value 0.961 | locus YDR502C, strain sam2, stronger effect = lower value 1 | locus YEL003W, strain gim4, stronger effect = lower value 1.03 | locus YEL037C, strain rad23, stronger effect = lower value 1.01 | locus YEL061C, strain CIN8 (second series), stronger effect = lower value 1.01 | locus YEL061C, strain CIN8, stronger effect = lower value 1.01 | locus YER015W, strain faa2, stronger effect = lower value 0.999 | locus YER016W, strain bim1, stronger effect = lower value 1.01 | locus YER110C, stronger effect = lower value 0.992 | locus YER111C, strain swi4, stronger effect = lower value 1.03 | locus YER155C, strain BEM2 (second series), stronger effect = lower value 1.04 | locus YER155C, strain BEM2, stronger effect = lower value 0.997 | locus YER167W, strain BCK2, stronger effect = lower value 1.01 | locus YFR010W, strain ubp6, stronger effect = lower value 1.02 | locus YGL078C, strain dbp3, stronger effect = lower value 0.997 | locus YGL086W, strain mad1, stronger effect = lower value 0.997 | locus YGL167C, strain pmr1, stronger effect = lower value 1.03 | locus YGL173C, strain kem1, stronger effect = lower value 1.03 | locus YGL227W, strain vid30, stronger effect = lower value 1.01 | locus YGL240W, strain doc1, stronger effect = lower value 1.04 | locus YGL248W, strain PDE1, stronger effect = lower value 1 | locus YGL253W, strain hxk2, stronger effect = lower value 1 | locus YGR135W, strain pre9, stronger effect = lower value 1 | locus YGR252W, strain gcn5, stronger effect = lower value 0.997 | locus YHR013C, strain ard1, stronger effect = lower value 0.972 | locus YHR027C, strain rpn1, stronger effect = lower value 1.02 | locus YHR030C, strain SLT2, stronger effect = lower value 1.01 and 1.02 | locus YHR079C, strain IRE1 (second series), stronger effect = lower value 0.995 | locus YHR079C, strain IRE1, stronger effect = lower value 1.03 | locus YHR094C, strain hxt1, stronger effect = lower value 1 | locus YHR129C, strain ARP1, stronger effect = lower value 1.01 | locus YHR142W, strain chs7, stronger effect = lower value 1 | locus YHR200W, strain rpn10, stronger effect = lower value 1.01 | locus YIL066C, strain RNR3, stronger effect = lower value 1.03 | locus YIL073C, strain SPO22, stronger effect = lower value 1 | locus YIL125W, strain kgd1, stronger effect = lower value 1 | locus YIR030C, strain dcg1, stronger effect = lower value 0.991 | locus YJL092W, strain hpr5, stronger effect = lower value 1.03 | locus YJL095W, strain BCK1 (second series), stronger effect = lower value 1.01 | locus YJL095W, strain BCK1, stronger effect = lower value 1.02 and 1.04 | locus YJL115W, strain asf1, stronger effect = lower value 0.999 | locus YJL129C, strain trk1, stronger effect = lower value 1.03 | locus YJL134W, strain LCB3, stronger effect = lower value 1.01 | locus YJL154C, strain vps35, stronger effect = lower value 1.01 | locus YJL164C, strain tpk1, stronger effect = lower value 0.974 | locus YJL166W, strain qcr8, stronger effect = lower value 1.03 | locus YJL168C, strain set2, stronger effect = lower value 0.993 | locus YJL187C, strain SWE1 (second series), stronger effect = lower value 1.01 | locus YJR043C, strain POL32, stronger effect = lower value 1.01 | locus YJR066W, strain TOR1, stronger effect = lower value 0.983 | locus YKL009W, strain mrt4, stronger effect = lower value 0.994 | locus YKL068W, stronger effect = lower value 1 | locus YKL085W, strain MDH1 (second series), stronger effect = lower value 1.01 | locus YKL085W, strain MDH1, stronger effect = lower value 1.01 | locus YKL160W, strain elf1, stronger effect = lower value 1.02 | locus YKR001C, strain vps1, stronger effect = lower value 0.997 | locus YKR026C, strain gcn3, stronger effect = lower value 0.97 | locus YKR091W, strain srl3, stronger effect = lower value 0.999 | locus YLL001W, strain dnm1, stronger effect = lower value 1.03 | locus YLL026W, stronger effect = lower value 1.02 | locus YLL041C, strain sdh2, stronger effect = lower value 1.01 | locus YLR027C, strain aat2, stronger effect = lower value 0.993 | locus YLR039C, strain RIC1, stronger effect = lower value 0.993 | locus YLR058C, strain SHM2, stronger effect = lower value 1.01 | locus YLR102C, strain apc9, stronger effect = lower value 0.998 | locus YLR113W, strain HOG1, stronger effect = lower value 1.04 | locus YLR221C, strain rsa3, stronger effect = lower value 1.01 | locus YLR258W, strain gsy2, stronger effect = lower value 0.992 | locus YLR262C, strain YPT6 (second series), stronger effect = lower value 1.01 | locus YLR262C, strain YPT6, stronger effect = lower value 1.04 | locus YLR268W, strain sec22, stronger effect = lower value 0.999 | locus YLR320W, strain mms22, stronger effect = lower value 0.982 | locus YLR330W, strain CHS5, stronger effect = lower value 1.01 | locus YLR342W, strain FKS1 (second series), stronger effect = lower value 1.03 | locus YLR342W, strain FKS1, stronger effect = lower value 1.02 | locus YLR357W, strain rsc2, stronger effect = lower value 1.03 | locus YLR370C, strain arc18, stronger effect = lower value 1 | locus YLR371W, strain rom2, stronger effect = lower value 1.01 | locus YLR384C, strain iki3, stronger effect = lower value 1.02 | locus YLR418C, strain cdc73, stronger effect = lower value 1.02 | locus YML016C, strain PPZ1, stronger effect = lower value 1 | locus YML032C, strain rad52, stronger effect = lower value 0.993 | locus YML120C, strain ndi1, stronger effect = lower value 1.03 | locus YML124C, strain tub3, stronger effect = lower value 0.992 | locus YMR058W, strain fet3, stronger effect = lower value 1.01 | locus YMR078C, strain ctf18, stronger effect = lower value 1 | locus YMR125W, strain sto1, stronger effect = lower value 1.01 | locus YMR129W, stronger effect = lower value 1.02 | locus YMR205C, strain PFK2, stronger effect = lower value 1.02 | locus YMR223W, strain ubp8, stronger effect = lower value 1 | locus YMR231W, strain pep5, stronger effect = lower value 1 | locus YMR307W, strain GAS1, stronger effect = lower value 1.08 | locus YNL067W, strain RPL9B, stronger effect = lower value 1.02 | locus YNL071W, strain lat1, stronger effect = lower value 0.999 | locus YNL183C, strain NPR1, stronger effect = lower value 0.975 | locus YNL209W, strain ssb2, stronger effect = lower value 0.996 | locus YNL233W, strain BNI4, stronger effect = lower value 1 | locus YNL248C, strain rpa49, stronger effect = lower value 0.987 | locus YNL250W, strain rad50, stronger effect = lower value 0.992 | locus YNL271C, strain bni1, stronger effect = lower value 0.995 | locus YNL298W, strain CLA4, stronger effect = lower value 1.01 | locus YNL307C, strain MCK1, stronger effect = lower value 1 | locus YNL322C, strain KRE1 (second series), stronger effect = lower value 1.01 | locus YNR049C, strain mso1, stronger effect = lower value 1.01 | locus YNR052C, strain pop2, stronger effect = lower value 0.996 | locus YOL012C, strain htz1 0.89 | locus YOL147C, strain pex11, stronger effect = lower value 1 | locus YOR001W, strain rrp6, stronger effect = lower value 1.02 | locus YOR061W, strain CKA2, stronger effect = lower value 1.01 | locus YOR069W, strain VPS5, stronger effect = lower value 1 | locus YOR070C, strain gyp1, stronger effect = lower value 1 | locus YOR080W, strain dia2, stronger effect = lower value 1.01 | locus YOR083W, strain WHI5, stronger effect = lower value 1.02 | locus YOR106W, strain vam3, stronger effect = lower value 1.03 | locus YOR136W, strain idh2, stronger effect = lower value 1 | locus YOR144C, strain elg1, stronger effect = lower value 0.998 | locus YOR184W, strain ser1, stronger effect = lower value 1.01 | locus YOR231W, strain MKK1, stronger effect = lower value 1.06 | locus YOR265W, strain rbl2, stronger effect = lower value 1.01 | locus YOR270C, strain vph1, stronger effect = lower value 0.988 | locus YOR290C, strain snf2, stronger effect = lower value 0.969 | locus YOR316C, strain cot1, stronger effect = lower value 1 | locus YPL051W, strain arl3, stronger effect = lower value 1.03 | locus YPL078C, strain atp4, stronger effect = lower value 1.04 | locus YPL106C, strain sse1, stronger effect = lower value 0.998 | locus YPL240C, strain hsp82, stronger effect = lower value 0.97 | locus YPL241C, strain CIN2, stronger effect = lower value 1.01 | locus YPL256C, strain CLN2, stronger effect = lower value 1.06 | locus YPR119W, strain clb2, stronger effect = lower value 0.991 | locus YPR141C, strain kar3, stronger effect = lower value 1 | locus YPR163C, strain tif3, stronger effect = lower value 1.01 | locus YPR167C, strain met16, stronger effect = lower value 0.996 | strain wtn01, stronger effect = lower value 0.99

From PubChem BioAssay AID1159580 (chemical genetic matrix, 2015)
